# How the values were obtained:
# [1] = target: Platelet-derived growth factor receptor beta (Homo sapiens) (UniProt P09619); details: at 1 µM;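 note: each value is a mean percent inhibition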
# [2] = target: Tyrosine-protein kinase FRK (Homo sapiens) (UniProt P42685); details: at 0.1 µM
# [3] = target: Tyrosine-protein kinase FRK (Homo sapiens) (UniProt P42685); details: at 1 µM
# [4] = target: Protein-tyrosine kinase 2-beta (Homo sapiens) (UniProt Q14289); details: at 0.1 µM
# [5] = target: Protein-tyrosine kinase 2-beta (Homo sapiens) (UniProt Q14289); details: at 1 µM
# [6] = target: Proto-oncogene tyrosine-protein kinase receptor Ret (Homo sapiens) (UniProt P07949); details: at 0.1 µM
# Sequence of Proto-oncogene tyrosine-protein kinase receptor Ret (Homo sapiens) (P07949 whole entry): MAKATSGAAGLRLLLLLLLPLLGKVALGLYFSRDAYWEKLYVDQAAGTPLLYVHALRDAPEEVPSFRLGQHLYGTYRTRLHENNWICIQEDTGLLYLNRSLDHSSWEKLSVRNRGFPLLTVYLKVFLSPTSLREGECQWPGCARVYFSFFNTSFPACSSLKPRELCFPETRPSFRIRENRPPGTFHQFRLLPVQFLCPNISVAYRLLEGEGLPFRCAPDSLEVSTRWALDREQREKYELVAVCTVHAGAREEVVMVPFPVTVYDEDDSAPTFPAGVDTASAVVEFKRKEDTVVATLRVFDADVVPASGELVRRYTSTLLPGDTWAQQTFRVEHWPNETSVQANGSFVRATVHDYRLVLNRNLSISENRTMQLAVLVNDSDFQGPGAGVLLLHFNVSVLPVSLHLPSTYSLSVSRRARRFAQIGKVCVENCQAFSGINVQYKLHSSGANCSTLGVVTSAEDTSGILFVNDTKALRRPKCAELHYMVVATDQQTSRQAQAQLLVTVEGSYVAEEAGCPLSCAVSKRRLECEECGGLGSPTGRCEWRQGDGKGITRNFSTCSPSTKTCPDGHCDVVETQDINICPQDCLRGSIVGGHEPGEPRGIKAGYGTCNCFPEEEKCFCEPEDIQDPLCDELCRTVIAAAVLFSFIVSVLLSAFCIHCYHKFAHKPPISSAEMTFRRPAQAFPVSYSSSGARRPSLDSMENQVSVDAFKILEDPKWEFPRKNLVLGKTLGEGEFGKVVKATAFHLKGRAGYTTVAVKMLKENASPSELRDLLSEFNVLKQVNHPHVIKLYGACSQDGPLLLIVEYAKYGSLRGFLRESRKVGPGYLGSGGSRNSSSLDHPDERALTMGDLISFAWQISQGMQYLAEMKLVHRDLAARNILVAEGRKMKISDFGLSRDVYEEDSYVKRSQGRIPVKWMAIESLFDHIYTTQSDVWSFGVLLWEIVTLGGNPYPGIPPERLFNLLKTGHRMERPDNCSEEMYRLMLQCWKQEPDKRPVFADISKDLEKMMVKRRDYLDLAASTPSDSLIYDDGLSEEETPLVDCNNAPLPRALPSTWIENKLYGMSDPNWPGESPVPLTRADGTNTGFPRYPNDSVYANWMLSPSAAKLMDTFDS
# [7] = target: Proto-oncogene tyrosine-protein kinase receptor Ret (Homo sapiens) (UniProt P07949); details: at 1 µM
# [8] = test system: Proto-oncogene tyrosine-protein kinase receptor Ret (Homo sapiens), P07949 [V804L]; details: at 0.1 µM
# Sequence of Proto-oncogene tyrosine-protein kinase receptor Ret (Homo sapiens), P07949 [V804L] (P07949 whole entry V804L): as the sequence (P07949 whole entry) above, with V804L counted along it
# [9] = test system: Proto-oncogene tyrosine-protein kinase receptor Ret (Homo sapiens), P07949 [V804L]; details: at 1 µM
# [10] = test system: Proto-oncogene tyrosine-protein kinase receptor Ret (Homo sapiens), P07949 [Y791F]; details: at 0.1 µM
# Sequence of Proto-oncogene tyrosine-protein kinase receptor Ret (Homo sapiens), P07949 [Y791F] (P07949 whole entry Y791F): as the sequence (P07949 whole entry) above, with Y791F counted along it
# [11] = test system: Proto-oncogene tyrosine-protein kinase receptor Ret (Homo sapiens), P07949 [Y791F]; details: at 1 µM
# [12] = target: Macrophage-stimulating protein receptor (Homo sapiens) (UniProt Q04912); details: at 0.1 µM
# Sequence of Macrophage-stimulating protein receptor (Homo sapiens) (Q04912 25-304 limits assumed): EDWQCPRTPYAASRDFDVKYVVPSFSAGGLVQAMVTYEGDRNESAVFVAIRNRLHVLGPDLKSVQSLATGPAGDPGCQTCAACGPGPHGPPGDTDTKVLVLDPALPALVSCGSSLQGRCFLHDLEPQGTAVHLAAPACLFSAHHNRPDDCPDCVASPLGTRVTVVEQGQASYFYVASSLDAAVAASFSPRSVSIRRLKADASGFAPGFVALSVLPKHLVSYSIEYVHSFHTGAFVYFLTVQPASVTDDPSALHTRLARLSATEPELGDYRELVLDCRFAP
# Sequence of Macrophage-stimulating protein receptor (Homo sapiens) (Q04912 310-1400 limits assumed): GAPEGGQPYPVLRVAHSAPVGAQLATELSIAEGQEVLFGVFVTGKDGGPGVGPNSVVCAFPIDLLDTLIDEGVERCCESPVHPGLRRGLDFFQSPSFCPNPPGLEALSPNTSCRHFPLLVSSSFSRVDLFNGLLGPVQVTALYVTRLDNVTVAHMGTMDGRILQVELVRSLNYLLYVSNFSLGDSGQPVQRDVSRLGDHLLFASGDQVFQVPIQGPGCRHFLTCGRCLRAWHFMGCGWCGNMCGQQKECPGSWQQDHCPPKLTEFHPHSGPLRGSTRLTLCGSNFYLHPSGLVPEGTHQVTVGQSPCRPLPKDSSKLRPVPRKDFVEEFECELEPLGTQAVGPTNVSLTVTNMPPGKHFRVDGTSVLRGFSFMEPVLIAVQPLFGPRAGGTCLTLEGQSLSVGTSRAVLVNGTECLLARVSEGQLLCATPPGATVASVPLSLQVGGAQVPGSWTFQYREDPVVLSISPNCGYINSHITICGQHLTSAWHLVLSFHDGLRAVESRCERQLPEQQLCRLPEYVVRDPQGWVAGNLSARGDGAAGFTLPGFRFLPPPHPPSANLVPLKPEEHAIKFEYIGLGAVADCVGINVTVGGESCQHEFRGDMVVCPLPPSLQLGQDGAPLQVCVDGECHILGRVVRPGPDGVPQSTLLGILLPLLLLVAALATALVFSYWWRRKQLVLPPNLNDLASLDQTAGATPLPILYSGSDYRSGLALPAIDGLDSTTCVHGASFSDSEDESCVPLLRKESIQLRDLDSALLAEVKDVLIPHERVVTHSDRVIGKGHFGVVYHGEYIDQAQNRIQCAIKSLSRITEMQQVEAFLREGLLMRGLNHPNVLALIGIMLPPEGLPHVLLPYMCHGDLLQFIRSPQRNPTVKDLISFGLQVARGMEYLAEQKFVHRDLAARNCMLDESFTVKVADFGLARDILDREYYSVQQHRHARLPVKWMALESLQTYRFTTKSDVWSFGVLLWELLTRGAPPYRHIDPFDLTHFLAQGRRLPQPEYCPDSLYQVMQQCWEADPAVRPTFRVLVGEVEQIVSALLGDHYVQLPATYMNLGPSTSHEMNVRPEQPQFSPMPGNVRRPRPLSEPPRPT
# [13] = target: Macrophage-stimulating protein receptor (Homo sapiens) (UniProt Q04912); details: at 1 µM
# [14] = target: Proto-oncogene tyrosine-protein kinase ROS (Homo sapiens) (UniProt P08922); details: at 0.1 µM
# Sequence of Proto-oncogene tyrosine-protein kinase ROS (Homo sapiens) (P08922 whole entry): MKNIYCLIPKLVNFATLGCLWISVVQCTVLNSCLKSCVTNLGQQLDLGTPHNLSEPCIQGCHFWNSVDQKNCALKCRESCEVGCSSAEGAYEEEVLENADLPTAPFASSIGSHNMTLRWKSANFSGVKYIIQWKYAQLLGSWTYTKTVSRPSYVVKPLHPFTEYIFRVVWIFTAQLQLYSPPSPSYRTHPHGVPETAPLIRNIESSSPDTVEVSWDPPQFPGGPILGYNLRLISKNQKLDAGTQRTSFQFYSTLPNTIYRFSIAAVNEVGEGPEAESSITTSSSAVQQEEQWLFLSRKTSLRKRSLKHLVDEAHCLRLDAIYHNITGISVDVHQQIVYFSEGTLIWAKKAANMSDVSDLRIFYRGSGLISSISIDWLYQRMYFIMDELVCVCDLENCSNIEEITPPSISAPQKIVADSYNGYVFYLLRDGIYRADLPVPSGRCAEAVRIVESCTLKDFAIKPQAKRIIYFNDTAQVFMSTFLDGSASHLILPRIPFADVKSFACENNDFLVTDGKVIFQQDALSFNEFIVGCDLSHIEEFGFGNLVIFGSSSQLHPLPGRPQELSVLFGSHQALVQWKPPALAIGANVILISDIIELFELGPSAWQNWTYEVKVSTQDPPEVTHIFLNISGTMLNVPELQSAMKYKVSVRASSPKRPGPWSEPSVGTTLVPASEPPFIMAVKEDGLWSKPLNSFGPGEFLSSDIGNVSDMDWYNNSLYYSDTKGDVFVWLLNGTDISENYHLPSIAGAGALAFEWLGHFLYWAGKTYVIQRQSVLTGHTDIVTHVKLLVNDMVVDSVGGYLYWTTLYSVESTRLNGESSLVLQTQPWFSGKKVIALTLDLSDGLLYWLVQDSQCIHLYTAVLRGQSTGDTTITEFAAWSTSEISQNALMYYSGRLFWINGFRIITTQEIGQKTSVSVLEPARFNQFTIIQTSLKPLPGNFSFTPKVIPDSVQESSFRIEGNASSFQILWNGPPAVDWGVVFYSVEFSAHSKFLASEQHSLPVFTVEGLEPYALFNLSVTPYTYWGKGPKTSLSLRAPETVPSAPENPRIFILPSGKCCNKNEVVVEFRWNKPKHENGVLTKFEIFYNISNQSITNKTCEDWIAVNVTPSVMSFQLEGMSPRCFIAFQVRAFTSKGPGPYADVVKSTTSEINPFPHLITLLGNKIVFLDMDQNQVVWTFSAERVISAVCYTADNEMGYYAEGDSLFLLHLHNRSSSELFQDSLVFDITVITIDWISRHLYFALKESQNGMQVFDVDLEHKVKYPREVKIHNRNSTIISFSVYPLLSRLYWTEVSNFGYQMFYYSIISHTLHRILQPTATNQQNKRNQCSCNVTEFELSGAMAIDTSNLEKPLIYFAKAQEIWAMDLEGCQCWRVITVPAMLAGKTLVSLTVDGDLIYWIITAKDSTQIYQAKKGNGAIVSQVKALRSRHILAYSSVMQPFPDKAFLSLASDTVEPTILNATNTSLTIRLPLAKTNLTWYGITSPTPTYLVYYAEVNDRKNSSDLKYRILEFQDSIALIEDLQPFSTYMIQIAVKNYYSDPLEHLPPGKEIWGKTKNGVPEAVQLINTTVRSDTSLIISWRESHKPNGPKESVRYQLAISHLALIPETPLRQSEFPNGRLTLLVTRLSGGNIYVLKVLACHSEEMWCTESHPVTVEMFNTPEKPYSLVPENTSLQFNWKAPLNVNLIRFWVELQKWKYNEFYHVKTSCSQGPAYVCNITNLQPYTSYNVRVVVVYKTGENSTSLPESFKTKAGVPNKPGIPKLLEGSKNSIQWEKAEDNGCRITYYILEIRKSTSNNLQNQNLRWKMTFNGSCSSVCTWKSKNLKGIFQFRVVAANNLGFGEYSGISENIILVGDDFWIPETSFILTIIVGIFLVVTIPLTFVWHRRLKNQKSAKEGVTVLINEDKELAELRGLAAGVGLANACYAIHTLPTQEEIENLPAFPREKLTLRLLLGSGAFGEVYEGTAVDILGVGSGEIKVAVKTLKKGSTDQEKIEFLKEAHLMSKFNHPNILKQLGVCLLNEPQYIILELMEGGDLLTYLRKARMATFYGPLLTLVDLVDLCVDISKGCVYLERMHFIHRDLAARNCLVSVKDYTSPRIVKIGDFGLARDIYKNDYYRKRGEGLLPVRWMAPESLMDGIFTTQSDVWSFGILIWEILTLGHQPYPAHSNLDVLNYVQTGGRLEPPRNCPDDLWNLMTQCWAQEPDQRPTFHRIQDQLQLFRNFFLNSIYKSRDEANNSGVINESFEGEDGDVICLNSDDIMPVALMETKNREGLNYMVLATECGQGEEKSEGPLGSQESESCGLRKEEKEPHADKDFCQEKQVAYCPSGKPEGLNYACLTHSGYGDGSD
# [15] = target: Proto-oncogene tyrosine-protein kinase ROS (Homo sapiens) (UniProt P08922); details: at 1 µM
# [16] = target: Proto-oncogene tyrosine-protein kinase Src (Homo sapiens) (UniProt P12931); details: at 0.1 µM
# [17] = target: Proto-oncogene tyrosine-protein kinase Src (Homo sapiens) (UniProt P12931); details: at 1 µM
# [18] = target: Tyrosine-protein kinase Srms (Homo sapiens) (UniProt Q9H3Y6); details: at 0.1 µM
# [19] = target: Tyrosine-protein kinase Srms (Homo sapiens) (UniProt Q9H3Y6); details: at 1 µM
# [20] = target: Tyrosine-protein kinase SYK (Homo sapiens) (UniProt P43405); details: at 0.1 µM;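 note: reported percentages are mean inhibition values for SYK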
SMILES,inhibition [1],inhibition [2],inhibition [3],inhibition [4],inhibition [5],inhibition [6],inhibition [7],inhibition [8],inhibition [9],inhibition [10],inhibition [11],inhibition [12],inhibition [13],inhibition [14],inhibition [15],inhibition [16],inhibition [17],inhibition [18],inhibition [19],inhibition [20]
CS(=O)(=O)CCNCc1ccc(-c2ccc3ncnc(Nc4ccc(OCc5ccccc5)c(Cl)c4)c3c2)o1,5.7%,0.96%,2.22%,5.42%,5.81%,4.78%,9.58%,9.04%,12.4%,10.2%,12.1%,3.3%,5.38%,3.99%,4.36%,0.6%,3.9%,-0.03%,-0.79%,1.87%
O=C1NC(=O)C(N2CCc3ccccc32)=C1c1ccc(Cl)cc1,8.69%,2.55%,3.4%,8.33%,7.03%,2.35%,10.1%,7.17%,9.11%,11.4%,10.4%,-2.48%,2.52%,10.9%,14.1%,5.94%,15.5%,-2.77%,0.25%,-4.42%
CCn1c(-c2nonc2N)nc2c(N3CCCC3)nccc21,8.55%,-0.17%,0%,1.2%,-3.88%,4.49%,20.8%,0.68%,-0.73%,0%,2.26%,1.7%,0.95%,4.19%,4.49%,-2.23%,-2.52%,0.27%,0.26%,-1.66%
NC(=O)c1cccc(Nc2nccc(Nc3cccc4[nH]ncc34)n2)c1,84%,61.6%,93.9%,9.7%,65.5%,37.8%,82.1%,5.88%,39.4%,46%,79.7%,1.43%,4.78%,21.8%,66%,86.3%,94.9%,8.24%,41.9%,-5.51%
Nc1nc(-c2ccccn2)c(-c2ccc3ncccc3n2)s1,7.71%,2.13%,1.57%,8.82%,12.2%,1.19%,4.76%,1.3%,5.95%,2.3%,10.2%,3.66%,6.53%,2.94%,4.03%,0.7%,7.78%,-0.44%,-2.72%,-1.33%
CC1=C(C(=O)Nc2ccc3[nH]ncc3c2)C(c2ccc(Cl)c(Cl)c2)CC(=O)N1 (stereo not given),6.02%,1.03%,7.47%,6.27%,8.74%,5.65%,22.8%,3.81%,16.5%,8.05%,25.4%,3.91%,15%,2.14%,8.67%,17.4%,24.9%,1.99%,-3.08%,-3.45%
Nc1ncnc2occ(-c3ccc(NC(=O)Nc4cc(C(F)(F)F)cc(C(F)(F)F)c4)cc3)c12,81.5%,1.36%,4.51%,8.32%,19.4%,76.4%,81.4%,38.4%,77%,60.7%,75.6%,-3.85%,7.91%,1.98%,15.9%,-4.73%,24.4%,-0.11%,-0.05%,-5.69%
